GLS inh – qHTS for Inhibitors of Glutaminase (GLS); AID 624170, 2012; 410,000 tested, 0.21% active; Potency, µM (top dose mostly 45.5 µM), for the others: at the highest dose activity change, negative = inhibition, hits mostly inhibitors; GLS enzymatic activity, qHTS titration; Glutaminase kidney isoform, mitochondrial (Homo sapiens), O94925; further: potency means the concentration at half of the fitted maximal effect; on the % scale 0 is the no-effect control and ±100 the full control effect
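hKGA in 45 mM KH2PO4 pH 8.2, 0.02% Tween-20 with pin-transferred compounds; 1 mM L-glutamine (stock) plus glutamate oxidase/HRP/Amplex Red coupling added. Fluorescence read initially and after 30 min at RT.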
PI4K2A block – qHTS for small molecular inhibitors of PI4K2A; AID 1346378, 2018; purified PI4K2A, ADP-Glo luminescence, 1 h; active compounds read low; activity change, negative = inhibition, % at 76.9 µM; 420,000 tested, 0.13% active; in the data active means activity change below about -50%; inconclusive means mostly about -30% to -49%;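 further: -100% = wells without enzyme as full effect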
Target sequence (Q9BTU6 whole entry, looked up): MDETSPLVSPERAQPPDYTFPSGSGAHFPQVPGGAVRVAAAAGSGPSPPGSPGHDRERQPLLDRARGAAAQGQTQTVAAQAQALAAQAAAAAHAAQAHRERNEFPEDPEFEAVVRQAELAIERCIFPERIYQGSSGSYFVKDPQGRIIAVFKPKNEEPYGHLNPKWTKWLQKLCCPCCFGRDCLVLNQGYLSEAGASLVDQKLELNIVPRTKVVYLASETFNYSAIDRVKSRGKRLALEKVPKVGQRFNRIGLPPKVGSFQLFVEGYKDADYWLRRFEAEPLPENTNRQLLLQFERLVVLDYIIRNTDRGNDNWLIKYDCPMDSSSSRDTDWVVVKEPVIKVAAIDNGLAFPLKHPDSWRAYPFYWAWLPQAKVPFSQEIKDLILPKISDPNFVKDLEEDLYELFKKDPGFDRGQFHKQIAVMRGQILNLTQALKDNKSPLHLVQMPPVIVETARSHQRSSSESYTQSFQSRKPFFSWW
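Compounds are screened against recombinant PI4K2A using PI as substrate and ATP, the latter dispensed at 300 microM. Reactions run one hour at ambient temperature before ADP-Glo detection; full inhibition defined by wells lacking enzyme.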
CCT modulator – High-Throughput Screening for Modulators of Cytosolic Chaperonin Activity; purified chaperonin ATPase assay, HTRF ADP detection, 30 min; activity change, % (no concentration beside the values), hits read low; 360,000 tested, 0.3% active; AID 651819, 2012; in the data active means activity change below about -30%; further: on the % scale 0 is the no-effect control and ±100 the full control effect
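TRiC (40 or 20 nM final, by batch activity) in 30 mM Tris pH 7.4, 100 mM KCl, 5 mM MgCl2, 1 mM DTT was treated with compound at 76 uM single dose, then 10 uM ATP, 30 min at 37 °C. ADP was read by HTRF Transcreener.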
PGK inhibitor – qHTS Assay to Find Inhibitors of Phosphoglycerate Kinase. Phosphoglycerate kinase, glycosomal (Trypanosoma brucei brucei), P07378. PGK/GAPDH coupled, Kinase-Glo luminescence, 60 min. Potency, µM (doses to about 57.5 µM), inactives show top-dose activity change, negative = inhibition, hits mostly inhibitors. 380,000 tested, 0.043% active. AID 602233, 2012; further: potency means the concentration at half of the fitted maximal effect; on the % scale 0 is the no-effect control and ±100 the full control effect; nearly all actives have a fitted effect of over 60% in size
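Luminescent ATP detection (Kinase-Glo Plus) follows a 60-minute room-temperature incubation, with wells lacking PGK as controls. Buffer: 100 mM TEA (pH 7.6), 5 mM MgCl2, 0.01% Tween-20. Coupling enzyme GAPDH (100 nM final) supplies unstable 1,3-BPG in-well.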
PINK1 expr mod – A Quantitative High throughput Screen to Identify Chemical Modulators of PINK1 Expression. PINK1 immunofluorescence, high-content cytometry, 24 h. Potency, µM (top dose mostly 76.6 µM), for the others: at the top dose activation (PINK1 increase), actives largely listed as activators. 410,000 tested, 0.2% active. AID 624263, 2012; active means well fitted activation curve with a large enough effect; inconclusive means small, poorly fitted or top-dose-only effect; cell line not stated here; further: potency means the concentration at half of the fitted maximal effect; % of control where 0% means no effect; nearly all actives have a fitted effect of over 65% in size
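Decision-based qHTS: stable cells, 24 h exposure to five compound concentrations, CCCP as control. Fixed cells stained for PINK1 plus nuclear, mitochondrial and cell markers, cytometer read.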
* hit, by the source's call; i = inactive; ? = inconclusive; . = no result given; ! = not confirmed by another sample; [ ] = remark or other dose. A selection: hits, their analogues and other compounds. The true share with any hit is near 0.78%. Unless noted, the call rests on the fitted dose curve; in most records, active means well fitted curve in the direction sought with a large enough effect; inconclusive means small, poorly fitted or top-dose-only effect, or another doubt; inactive means no such curve, though single readings can be large; an effect the other way counts as inactive or inconclusive.

SMILES | GLS inh | PI4K2A block | CCT modulator | PGK inhibitor | PINK1 expr mod
COc1ccc([C@H]2CN(CCc3ccccc3)C(=O)[C@@H]2CC(=O)Nc2ccccc2)cc1 | 2% | -2 | -43* | -9% | 1%
O=c1c2ccccc2sn1-c1ccccc1 | 4.5µM* | -30 | 0 | -5% | 4%
Cc1cccc(C#Cc2ccccc2)n1 | 4% | -50*! | -3 | -12% | 1%
O=[N+]([O-])c1cc(C(F)(F)F)ccc1NCCOc1ccccc1 | -1% | 3 | 2 | 0% | 2%
CCN(CC)c1ccc2cc(-c3nc(-c4cc5ccccc5oc4=O)cs3)c(=O)oc2c1 | -1% | -4 | -4 | 0% | 32µM*
CCCc1sc(N/N=C/c2ccccn2)nc1-c1ccc(F)cc1 | 13% | -1 | 0 | -2%[11.5 µM] | 13µM*
Cc1cnc(-n2ncc(C(=O)NCc3ccncc3)c2C2CC2)nc1-c1cccs1 | . | . | . | . | 1%
CCCc1nc2c(=O)n(C)c(=O)nc-2n(C)n1 | 3% | -61* | 0 | ? | -1%
CCCCCC(=O)Nc1cc(S(=O)(=O)N2CCCCC2)ccc1N1CCCCC1 | 4% | 1 | 1 | -12% | 10%
COCCn1c(Br)nc2c1c(=O)n(C)c(=O)n2C | 0% | 6 | -42* | -6% | -1%
CC/C(O)=N/S(=O)(=O)c1ccc(-c2c(-c3ccccc3)noc2C)cc1 | 4% | . | . | . | .
OCCN1CCN(Cc2ccc3c(c2)CN(Cc2cc4ccccc4o2)CCO3)CC1 | . | . | . | . | -1%
CCCCCCCCCCCCCCCC(=O)O[C@@H]1CC(C)=C(\C=C/C(C)=C\C=C/C(C)=C\C=C\C=C(C)\C=C\C=C(C)\C=C\C2=C(C)C[C@@H](OC(=O)CCCCCCCCCCCCCCC)CC2(C)C)C(C)(C)C1 | 0% | . | . | . | .
Cc1cnc(-n2ncc(C(=O)NCC(C)(C)N3CCOCC3)c2C)nc1-c1cccs1 | . | . | . | . | 0%
CN[C@H](CC(C)C)C(=O)N[C@H]1C(=O)N[C@@H](CC(N)=O)C(=O)N[C@H]2C(=O)N[C@H]3C(=O)N[C@H](C(=O)N[C@H](C(=O)O)c4cc(O)cc(O)c4-c4cc3ccc4O)[C@H](O)c3ccc(c(Cl)c3)Oc3cc2cc(c3O[C@@H]2OC(CO)[C@@H](O)[C@H](O)[C@H]2O[C@H]2C[C@](C)(N)[C@H](O)[C@H](C)O2)Oc2ccc(cc2Cl)[C@H]1O (some centres undefined) | -7% | . | . | . | .
CC1(C)Cc2nc3oc4c(=O)n(CC(=O)Nc5ccccc5)cnc4c3cc2CO1 | -16% | -2 | 4 | -5% | 4%
CN(C1CCS(=O)(=O)C1)S(=O)(=O)c1ccccc1 (centres undefined) | 16µM* | -1 | 1 | -1% | -1%
S=c1[nH]nc(-c2ccccc2)n1/N=C/c1ccc(Cl)cc1 | 16µM* | 3 | 2 | -8% | 4%
N#Cc1c(NC(=O)c2ccccc2)sc2c1CCCCC2 | 7% | -8 | 1 | -1% | 3%
COc1cc(/C=C2/C(=O)N(c3cccc(Br)c3)N=C2C)cc(OC)c1O | -4% | -54* | 1 | -9% | 1%
CCN(CC)c1ccc(/C=N/N2CCN(Cc3ccccc3)CC2)c(O)c1 | 27% | -1 | -2 | -5% | 2%
O=C(NCC1Cc2cccc(-c3ccccn3)c2O1)c1cnn2cccnc12 (centres undefined) | . | . | . | . | 0%
O=C(NC1CCCC1)c1sc(=S)n2c1[nH]c(=O)c1ccccc12 | 6% | 5 | 1 | -1% | 32µM*
COc1ccc(N(CC(=O)Nc2cc(Cl)ccc2C)S(=O)(=O)c2c(C)n[nH]c2C)cc1 | -1% | 2 | -59* | -5% | 4%
CCCCN(C(=O)c1cc(CN2C(=O)c3ccccc3C2=O)ccc1OC)c1c(N)n(CC(C)C)c(=O)[nH]c1=O | 3% | 10 | -84* | 0% | -1%
O=C(NNc1cccc(Cl)n1)c1c(Cl)cccc1Cl | . | -2 | 0 | -6% | .
